PfG6PD inh = PfG6PD enzyme inhibitors, primary screen, biochemical, fluorescence intensity, uHTS. glucose-6-phosphate dehydrogenase-6-phosphogluconolactonase (Plasmodium falciparum 3D7). PfGluPho enzyme, NADPH resazurin-diaphorase fluorescence. inhibition, % at 20 µM. actives 0.78% (n = 350,000). AID 504690, 2011;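 active = inhibition reaching at least a set limit at 20 µM in the primary screen, cut at about 59% in these data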;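 note: 0% = DMSO wells with substrate and 100% = DMSO wells lacking glucose-6-phosphate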
M18AAP inhibitor = PfM18AAP inhibitors, malaria aminopeptidase, primary screen, biochemical, QFRET, recombinant enzyme. M18 aspartyl aminopeptidase (Plasmodium falciparum 3D7). H-Glu-NHMec fluorogenic cleavage. inhibition, % at 7.35 µM. actives 1.2% (n = 290,000);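 active = inhibition above the campaign mean inhibition over all tested compounds plus 3 SD, cut at about 28% in these data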;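 note: 0% = plate median of test compound wells and 100% = 2 mM ZnCl2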
ALR H2O2 inh = inhibitors of human ALR sulfhydryl oxidase, primary screen, biochemical, H2O2 detection, HRP-luminol luminescence, single point | FAD-linked sulfhydryl oxidase ALR (Homo sapiens), P55789 | purified ALR, DTT oxidation | inhibition, % (test concentration not listed) | actives 3.8% (n = 290,000);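 active = mean replicate inhibition above about 79%, with every replicate also reaching it, limit read from the data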
Target sequence (P55789 whole entry, looked up): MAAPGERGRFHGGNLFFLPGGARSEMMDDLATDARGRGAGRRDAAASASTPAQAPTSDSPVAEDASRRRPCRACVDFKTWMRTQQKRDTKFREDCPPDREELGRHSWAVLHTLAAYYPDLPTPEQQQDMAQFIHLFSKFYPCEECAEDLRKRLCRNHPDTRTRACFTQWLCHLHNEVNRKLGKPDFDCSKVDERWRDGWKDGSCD
Cardio protect = cardioprotection against H2O2-induced cell death, primary screen, uHTS, H9c2 cells, ATPLite luminescence. actives 0.63% (n = 360,000). protection from H2O2 cell death, % at 20 µM. H9c2 cardiomyocytes, H2O2 injury protection, 2 h;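 active = compounds giving at least 50% protection of heart cells from peroxide-induced death in the single-dose screen, raw or plate-pattern-corrected value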;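 note: 0% = DMSO wells with peroxide and 100% = DMSO wells without peroxide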
PHOSPHO1 block = PubChem AID 1565. Phosphoethanolamine/phosphocholine phosphatase (Homo sapiens), Q8TCT1. inhibition, % at 13.3 µM. actives 1.1% (n = 290,000). recombinant PHOSPHO1, absorbance phosphatase assay; in the data active = inhibition above about 60%
Target sequence (Q8TCT1 whole entry, looked up): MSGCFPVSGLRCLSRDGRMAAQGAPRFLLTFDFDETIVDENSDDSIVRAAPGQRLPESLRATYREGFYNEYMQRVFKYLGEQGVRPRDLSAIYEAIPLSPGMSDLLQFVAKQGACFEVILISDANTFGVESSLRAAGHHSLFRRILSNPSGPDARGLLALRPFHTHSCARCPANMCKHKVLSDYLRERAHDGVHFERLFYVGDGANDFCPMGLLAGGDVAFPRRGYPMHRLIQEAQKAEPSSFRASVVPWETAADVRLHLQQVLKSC
The depositor's hits bear a star; ? = inconclusive; nt = no result shown. The list is not random: actives were taken first. Their share in the collection is about 5.6%.

SMILES	PfG6PD inh	M18AAP inhibitor	ALR H2O2 inh	Cardio protect	PHOSPHO1 block
O=C(CNC(=O)c1cccs1)c1ccc(Cl)cc1	-8	-13	-5	-8	40
Cc1cc(C)c(C)c(S(=O)(=O)N2CCN(C(=O)c3cc(=O)[nH]c4ccccc34)CC2)c1C	-14	0	-2	79*	5
CCOC(=O)N1CCN(S(=O)(=O)c2ccc(C(=O)N(CCN(CC)CC)c3nc4c(C)cccc4s3)cc2)CC1	-12	-6	6	6	14
Cn1cnnc1SCc1ccccc1	8	11	-5	4	13
O=C1NC(=S)S/C1=C1\Sc2ccccc2N1CCCS(=O)(=O)O	-13	12	?	7	72*
Cc1nnc(N/N=C/c2ccccc2O)n1N	32	24	8	-1	16
COc1ccc(CNc2ccc3c(c2)ncn3-c2ccccc2OC)cc1	17	9	50	-2	-11
COc1ccccc1N1CCN(S(=O)(=O)c2cnc[nH]2)CC1	6	3	98*	2	22
O=C(c1ccc(=O)[nH]c1)N1CCCc2ccccc21	-7	-3	-5	3	20
O=C(CNC(=O)c1cccs1)c1ccc([N+](=O)[O-])cc1	0	9	2	-1	67*
O=C(NCCOc1cccnc1)C1CCC(=O)N(Cc2ccccc2F)C1 (stereo unspecified)	1	-3	2	1	36
Cc1c(Cl)c(-c2n[nH]c(=S)n2-c2ccccc2)nn1C	14	14	92*	5	-21
CC(=O)Nc1nc(=S)n(-c2ccccc2)[nH]1	58	20	?	-2	96*
CCn1c(SCC(=O)c2cccs2)nnc1-c1cccs1	10	7	18	11	70*
C[C@@H]1CN([C@@H](C)CO)C(=O)c2cc(Br)cnc2O[C@@H]1CN(C)S(C)(=O)=O	20	nt	nt	-1	nt
O=C(CNC(=O)c1cc(Cl)cc([N+](=O)[O-])c1)OCC(=O)N1CCCCC1	-8	nt	nt	-2	nt
O=[N+]([O-])c1ccc([N+](=O)[O-])c(Nc2ccc(N3CCOCC3)cc2)c1	12	-1	98*	-1	47
Cc1cc(C)nc(NS(=O)(=O)c2ccc(NC(=O)Cc3ccccc3F)cc2)n1	2	-5	99*	-4	37
Cn1ccnc1Sc1nc2ccccc2nc1NS(=O)(=O)c1ccccc1	21	29*	6	3	73*
CC(=O)Nc1ccc(SCC(=O)c2cc(C)n(Cc3cccs3)c2C)cc1	-2	22	-11	-15	31
CCOc1ccc(C2C(C#N)=C(N)SC(N)=C2C#N)c(OCC)c1	23	10	10	-11	6
CN(C)c1ccc(/C=N/NC(=O)c2ccco2)cc1	4	-6	99*	-16	9
O=C(NNc1c(F)c(F)cc(F)c1F)c1ccc(Cl)nc1	13	11	96*	2	14
CNc1cccccc1=S	65*	-1	-10	-2	76*
O=C(CN1CCN(c2ccc(F)cc2)CC1)Nc1ccc2c(c1)OCCO2	-2	2	31	-2	26
SMILES	PfG6PD inh	M18AAP inhibitor	ALR H2O2 inh	Cardio protect	PHOSPHO1 block
Cc1csc(SCC(=O)c2cc(C)n(Cc3cccs3)c2C)n1	0	18	66	-38	91*
Cc1nn(C)cc1C(=O)/C=C/c1ccc([N+](=O)[O-])cc1	-10	5	84*	5	33
O=c1c(Cl)c(Cl)cnn1Cc1nnc(-c2ccc(Cl)cc2)o1	12	-14	nt	-29	-27
COCCN(Cc1ccco1)C(=O)C1CCCN(c2ncnc3c2nc2n3CCCCC2)C1 (stereo unspecified)	-12	10	-1	-2	34
CCCn1c(SCC(=O)c2cc(C)c(C)cc2C)n[nH]c1=O	0	4	?	-1	97*
CC1(C)Cc2c(sc3[nH]c(=S)n(Cc4ccco4)c(=O)c23)CO1	2	5	98*	12	1
O=C(CCNS(=O)(=O)c1ccccc1)OCc1ccc([N+](=O)[O-])cc1	0	nt	nt	-11	nt
O=C(O)C1C2CCC(C2)C1C(=O)N1CCCC1 (stereo unspecified)	-19	-3	-8	-1	nt
Cc1cc(C)nc(SCc2csc(N)n2)n1	15	10	nt	8	84*
O=C(c1ccco1)n1nc(NCc2ccccc2)nc1NCc1ccccc1	14	-11	-5	-10	23
C[C@H](CO)N1C[C@H](C)[C@@H](CN(C)S(=O)(=O)c2ccc(C#N)cc2)OCc2cn(nn2)CCCC1=O	-14	nt	nt	3	nt
CCOC(=O)C(=O)Nc1nc(-c2ccc3c(c2)CCN3C(=O)C2CC2)c(C)s1	-13	10	99*	1	32
CCn1c(=O)cc(SCC(=O)NCCCN2CCN(c3ccc(F)cc3)CC2)c2ccccc21	-18	5	96*	-4	11
Cc1ccc(C(=O)N(c2ccccn2)C(C)c2ccco2)cc1C (stereo unspecified)	13	-2	97*	4	16
CCc1ccc(N(C(=O)CCC(=O)Nc2cc(C)on2)C(C(=O)NC(C)(C)C)c2ccc(OC)cc2)cc1 (stereo unspecified)	-6	2	-5	-2	23
O=S(=O)(c1ccccc1)[C@@]1(c2ccccc2)C[C@@H]2ON=C(c3cccc(-c4ccccc4)c3)[C@@H]2C1	14	nt	-5	-8	nt
COc1ccc(-c2cn[nH]c2N)cc1OC	-5	9	99*	7	5
COc1ccc(-c2nnc(SCC#N)o2)cc1	-9	-9	-4	-5	11
CCCCc1ccc(C2C(C#N)=C(N)SC(N)=C2C#N)s1	nt	5	98*	nt	-7
CC(C)NC(=O)c1sc2nc3c(c(-c4cccs4)c2c1N)CN(C)CC3	39	13	-59	4	63*
COc1ccc(C(C)C)cc1-c1cccc2nncn12	nt	nt	nt	1	nt
Cc1noc(NS(=O)(=O)c2ccc(NC(=O)CCN3C(=O)c4ccccc4C3=O)cc2)c1C	-5	3	94*	-8	28
CCCN1CCC(NC(=O)CC2C(=O)NCCN2Cc2ccccc2C)CC1 (stereo unspecified)	-5	7	-48	1	36
COc1cccc(N2CCN(C(=O)C3CCCN(c4ncnc5c4nc4n5CCCCC4)C3)CC2)c1 (stereo unspecified)	6	0	8	42	34
O=C(CSc1nc2[nH]ncc2c(=O)n1-c1ccccc1)NCCc1ccccc1	-1	15	-9	-2	21
Cc1c(N=C2SCC(=O)N2/N=C/c2ccccc2Cl)c(=O)n(-c2ccccc2)n1C	-12	-1	-10	4	12
COc1cccc(/C=C2\SC(=S)N(NC(=O)c3ccncc3)C2=O)c1	-26	13	96*	-14	8

Screening data as filed in PubChem BioAssay.
